Laboratory results published in PubChem BioAssay (NCI).
About 79,000 compounds went through this panel and 15% of them were active in at least one assay; those are over-represented in the sample as a whole. Unmarked numbers belong to inactive results. The source made the active and inactive calls. Rule as the data show it: active = growth inhibition above about 70%; inactive = the rest.

Legend:
[1] = NCI Yeast Anticancer Drug Screen. Data for the rad50 strain (AID 155);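 also: 0% = growth of vehicle-only cultures of the same strain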; conditions: S. cerevisiae rad50 strain growth inhibition; at 50.0 µM; active compounds read high
In short: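 Relative growth inhibition (compound vs vehicle) was measured in yeast with a defined repair-gene alteration.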

[2] = NCI Yeast Anticancer Drug Screen. Data for the mec2-1 strain (AID 157); conditions: S. cerevisiae mec2-1 strain, at 50.0 µM, active compounds read high
In short: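 Test agents were screened against the mec2-1 yeast strain, with defined DNA repair or cell cycle alteration. Growth was scored as inhibition against vehicle-only controls.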

[3] = NCI Yeast Anticancer Drug Screen. Data for the sgs1 mgt1 strain (AID 161);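 also: 0% = growth of cultures given vehicle only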; conditions: S. cerevisiae sgs1 mgt1 strain, at 50.0 µM, active compounds read high
In short: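 Genetically altered yeast, compound exposure, growth inhibition relative to vehicle.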

[4] = NCI Yeast Anticancer Drug Screen. Data for the cln2 rad14 strain (AID 165);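 also: 0% = growth equal to vehicle treated cultures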; conditions: S. cerevisiae cln2 rad14 strain, at 50.0 µM, active compounds read high
In short: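 Growth of compound-exposed yeast (cln2 rad14 genotype) measured and expressed as inhibition relative to vehicle.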

[5] = NCI Yeast Anticancer Drug Screen. Data for the bub3 strain (AID 167); conditions: S. cerevisiae bub3 mutant strain, at 50.0 µM, active compounds read high
In short: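 Screening used yeast with an engineered genetic alteration affecting cell cycle control. Compound-exposed cultures were compared with vehicle cultures, and reduced growth was taken as inhibition.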

[6] = NCI Yeast Anticancer Drug Screen. Data for the mlh1 rad18 strain (AID 175); conditions: S. cerevisiae mlh1 rad18 strain growth inhibition; at 50.0 µM; active compounds read high
In short: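 In this whole-cell yeast screen, a strain with altered DNA damage repair is challenged with compound, and its growth is measured against matched vehicle-treated controls.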

SMILES	growth inhibition [1]	growth inhibition [2]	growth inhibition [3]	growth inhibition [4]	growth inhibition [5]	growth inhibition [6]
CNCCc1ccc(O)c2ccc3ccc(OC)c(O)c3c12	2.5%	-7.25%	-14.2%	5.25%	-17.3%	4.05%
CC(=O)C(CN1CCCCC1)C(c1ccccc1)c1c(O)c2ccccc2oc1=O (stereo unspecified)	6.8%	-9%	9.25%	26.2%	33%	9.55%
NC(=O)CI	30.8%	27.1%	38.1%	13.8%	18.5%	17.1%
C[C@]12CC[C@H]3[C@@H](CC[C@]4(O)C[C@@H](O)CC[C@]34CO)[C@@]1(O)CC[C@@H]2C1=CC(=O)OC1	-6.1%	-23.1%	-17.6%	0.45%	1.35%	-16.9%
[N-]=[N+]=CC(=O)C1(C(=O)C=[N+]=[N-])CC1	-14.7%	-11.2%	-41%	-18.1%	-16.9%	-27.1%
O=c1[nH]cnc2c1ncn2-c1ccc(N(CCCl)CCCl)cc1	4.3%	12.7%	16%	-20.5%	-12.2%	15.2%
CCOP(=O)(OCC)O/N=C(/C#N)c1ccccc1	11.3%	-6.4%	18.4%	-0.35%	-7.45%	-1%
OC1(c2ccccc2)N=C(c2ccccc2)c2ccccc2-n2cccc21 (stereo unspecified)	0.95%	-24.8%	-14.5%	0.75%	-0.95%	-1.3%
O=[Se](=O)(O)O	-45%	-20.2%	-8.4%	-74.7%	-12.6%	-14.5%
CC(C)CCN(CCc1ccccc1[N+](=O)[O-])CCC(C)C	12.1%	-7.45%	-8.7%	-36.9%	44.1%	38.6%
CCC1(CCC(C)C)C(=O)NC(=O)N(c2ccccc2)C1=O (stereo unspecified)	1.2%	-1.5%	-4.5%	7.2%	8.3%	-9.25%
O=C(NN=C1CCN(Cc2ccccc2)CC1)C(O)(c1ccccc1)c1ccccc1	-13.6%	-5.5%	13.8%	-8.5%	-14%	-0.65%
O=C(/C=C/c1ccccc1)CCC1C(=O)NC(=S)NC1=O	-4.05%	3.35%	27.2%	0.4%	-17.1%	-34.5%
CCOP(=O)(OCC)Oc1ccncc1	-2.8%	-0.3%	-7.6%	-4.25%	7.75%	4.1%
COC[n+]1cccc(C2CCC[N+]2(C)C)c1 (stereo unspecified)	6.35%	1.25%	6.8%	9.9%	1.8%	15.5%
CN(C)c1cccc(NC2=NCCO2)c1	-21.3%	-24.5%	-27.7%	7.35%	-20.4%	-14.6%
[Cu+2].[NH-]c1ccccc1C(=O)O.[NH-]c1ccccc1C(=O)O	-34.8%	-21.8%	-13.9%	-87.7%	-27.1%	-52.4%
O=[N+]([O-])c1ccc(SC2CCCCCCC2Br)c([N+](=O)[O-])c1 (stereo unspecified)	-16.9%	-13.5%	-0.5%	-33.6%	8.95%	-18.4%
CCOP(=O)(OCC)SC#N	15.1%	-2.85%	-6.4%	6.5%	-1.05%	16.1%
O=NN1CCCCCC1C(=O)O (stereo unspecified)	-22.1%	1%	-20.9%	-24.7%	2.7%	-0.25%
CC(=O)N1CN2CN(C1)CN(C(C)=O)C2	0.3%	-8.95%	-5.3%	-26.6%	-9.05%	-5.85%

SMILES	growth inhibition [1]	growth inhibition [2]	growth inhibition [3]	growth inhibition [4]	growth inhibition [5]	growth inhibition [6]
CN(C)C(=O)Sc1ccc(S(=O)(=O)F)cc1[N+](=O)[O-]	65.5%	36.9%	76.7% (active)	42.5%	34.4%	34.6%
O=C(O)C(F)(F)F.O=C(O)C(F)(F)F.[C-]#[O+].[Ru].c1ccc([PH+](c2ccccc2)c2ccccc2)cc1.c1ccc([PH+](c2ccccc2)c2ccccc2)cc1	1.5%	22.2%	21.9%	-7.45%	-14.9%	14.3%
O=C1C(NCC(O)CO)=C(N2CC2)C(=O)C(NCC(O)CO)=C1N1CC1 (stereo unspecified)	-0.05%	7%	1.15%	4.55%	8.8%	25.6%
[N-]=[N+]=C1C(=O)NN=C1c1ccccc1	-9.6%	-21.9%	-25.4%	0.5%	-17.2%	12.8%
CC(N)C(=O)c1ccccc1 (stereo unspecified)	-2.75%	5.2%	6.9%	-38.2%	15.3%	1.25%
O=[N+]([O-])c1ccc(OCCOCCOc2ccc(S(=O)(=O)F)cc2)c(Cl)c1	56.2%	15.4%	21.8%	29.6%	45.4%	56.5%
O=NN1CCCNCC1	-4.2%	-14.9%	-4.65%	-42.4%	15.4%	4.25%
Clc1ccc(N=c2ccc3ccccc3[oH+]2)cc1.Clc1ccc(N=c2ccc3ccccc3[oH+]2)cc1.[Co]	-5.05%	-25.4%	14.8%	-59.2%	-12.8%	15.6%
C[As](C)(=S)[As](C)(C)=S	77.3% (active)	50.1%	65.2%	27.6%	66.7%	69.9%
CN(C)P(=O)(CC(O)c1ccccc1)N(C)C (stereo unspecified)	18.6%	-2.05%	-14.5%	-8.05%	8.5%	10.9%
CC(=O)CC(C)=O.CC(=O)CC(C)=O.CC(=O)CC(C)=O.CC(=O)CC(C)=O.[Zr]	7.2%	28.6%	10.4%	29.6%	38.6%	30.1%
c1ccc(N2CCNCC2)cc1	-11.3%	4.45%	-27.2%	-28.6%	-0.8%	-1.5%
COP(=O)(OC)C(O)C(Br)(Br)Br (stereo unspecified)	28.6%	23.1%	45.2%	34.8%	11.7%	23.8%
CCC[CH2][Sn]([CH2]CCC)([n]1cncn1)[n]1cncn1	92.2% (active)	96.1% (active)	93.7% (active)	78.2% (active)	88.5% (active)	93.8% (active)
C1CCN2CC34CC(CC5CCCN(C6CCCC3N6)C54)C2C1 (stereo unspecified)	-19.5%	-43.1%	-22.1%	10.7%	-36.3%	-99.8%
CN1CCN[C@@H]2CCCC[C@@H]21	11.2%	-5%	-10.2%	-7.8%	5.65%	-11.6%
CCCCCCCCCCCCCCCC[As](CCCCCCCCCCCCCCCC)SCC1OC(OC(C)=O)C(OC(C)=O)C(OC(C)=O)C1OC(C)=O (stereo unspecified)	-3.8%	3.45%	6%	1%	-20.1%	-20.6%
C[n+]1ccc2ccccc2c1-c1c2ccccc2cc[n+]1C	27.4%	3.65%	-2.55%	18.9%	3%	6.05%
O=C1c2ccccc2C2(O)C3C=CCCN3CN12 (stereo unspecified)	2.65%	9.1%	-1.25%	4.15%	-4.05%	-6.75%
COc1ccc2c(c1O)[C@@]13CCCC=C1[C@@H](C2)[N+](C)(C)CC3	22.4%	13.7%	-19.9%	15.8%	-1.35%	-29.6%
